# PubChem BioAssay (EPA / NIEHS)
# Inconclusive results are not listed. Calls of active or inactive are those of the source. The calls were made as follows: active = hit-call score of the fitted dose curve at least 0.9, where 1 is the maximum; inconclusive = response in the unintended direction; inactive = score below 0.9.
# Target: Estrogen receptor (Homo sapiens) + Estrogen receptor beta (Homo sapiens) (UniProt P03372+Q92731)
# Test: OT_ER_ERaERb_0480: Odyssey Thera (OT) 8-hour HEK293T Protein-Complementation Assay for Estrogen Receptor-alpha/-beta Heterodimer (AID 2283352)
# Procedure, shortened: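 Fluorescence increase from reconstituted reporter fragments, quantified by laser scanning cytometer, reflects ER-alpha/ER-beta heterodimer formation in human HEK293T cells. Exposure 8 h; positive-direction fitting against DMSO vehicle.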
# Sequence of Estrogen receptor (Homo sapiens) + Estrogen receptor beta (Homo sapiens) (P03372 whole entry, looked up): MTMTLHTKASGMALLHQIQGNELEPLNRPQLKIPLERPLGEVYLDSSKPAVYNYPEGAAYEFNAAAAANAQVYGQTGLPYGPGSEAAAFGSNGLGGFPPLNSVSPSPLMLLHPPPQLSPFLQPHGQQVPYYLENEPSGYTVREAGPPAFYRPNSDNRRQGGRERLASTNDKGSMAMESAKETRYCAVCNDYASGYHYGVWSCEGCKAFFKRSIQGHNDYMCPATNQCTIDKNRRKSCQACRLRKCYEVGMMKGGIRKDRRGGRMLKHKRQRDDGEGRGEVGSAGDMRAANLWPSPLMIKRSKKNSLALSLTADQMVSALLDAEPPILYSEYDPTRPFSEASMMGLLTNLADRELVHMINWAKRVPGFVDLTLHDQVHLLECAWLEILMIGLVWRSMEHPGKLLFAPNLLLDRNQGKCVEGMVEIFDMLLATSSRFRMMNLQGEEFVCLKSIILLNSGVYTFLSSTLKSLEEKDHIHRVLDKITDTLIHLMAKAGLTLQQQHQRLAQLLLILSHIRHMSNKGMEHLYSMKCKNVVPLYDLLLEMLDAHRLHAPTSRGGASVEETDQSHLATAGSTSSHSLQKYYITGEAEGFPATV
# Sequence of Estrogen receptor (Homo sapiens) + Estrogen receptor beta (Homo sapiens) (Q92731 whole entry, looked up): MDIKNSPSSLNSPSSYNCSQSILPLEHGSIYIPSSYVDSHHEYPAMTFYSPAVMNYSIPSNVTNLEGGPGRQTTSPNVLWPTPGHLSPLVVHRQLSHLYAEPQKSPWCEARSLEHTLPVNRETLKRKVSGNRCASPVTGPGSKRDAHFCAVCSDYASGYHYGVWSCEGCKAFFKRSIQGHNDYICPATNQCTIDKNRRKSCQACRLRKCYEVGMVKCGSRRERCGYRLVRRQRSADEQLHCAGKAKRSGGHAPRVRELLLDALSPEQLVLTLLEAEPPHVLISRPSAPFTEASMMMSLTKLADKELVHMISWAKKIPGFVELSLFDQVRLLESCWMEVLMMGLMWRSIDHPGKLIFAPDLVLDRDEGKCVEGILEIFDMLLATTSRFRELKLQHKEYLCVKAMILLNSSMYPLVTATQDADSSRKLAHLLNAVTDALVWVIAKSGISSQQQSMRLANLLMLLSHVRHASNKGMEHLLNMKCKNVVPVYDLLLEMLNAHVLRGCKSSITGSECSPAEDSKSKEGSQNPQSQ
Structure (SMILES),outcome,AC50
CCCCc1ccc2c(n1)[C@@H](c1ccc(OC)cc1C[C@H](C)C(=O)O)[C@H](C(=O)O)[C@H]2c1ccc2c(c1)OCO2,inactive,
COc1cc(-c2nc(NC(=O)c3cc4cc(C)cc(C)c4n3CC(=O)O)sc2CCC2CCCCC2)c(OC)cc1Cl,inactive,
COc1cc(C=O)ccc1O,inactive,
CCCCCCCC=O,inactive,
CCc1c(C(=O)NN2CCCCC2)nn(-c2ccc(Cl)cc2Cl)c1-c1ccc(Br)cc1,inactive,
COC(=O)c1ccc(O)cc1,,50 µM (active)
O=C(O)Cc1ccccc1Nc1c(Cl)cccc1Cl,inactive,
CCCCCCC(=O)OCC,inactive,
Cc1ccc(C(C)C)c(O)c1,inactive,
CCCCCCCCCCC,inactive,
Cc1nc(-c2ccc3c(c2)CCN(CCC2CCC(NC(=O)/C=C/c4ccc(F)cc4)CC2)CC3)no1 (configuration not stated),inactive,
CCCCCCCCCCCC(=O)OC,inactive,
CC(C)c1ccc(C(=O)N=C(N)N)cc1S(C)(=O)=O,inactive,

# Target: Androgen Receptor/SRC-1 Co-activator, AR (gene 367) (UniProt P10275)
# Sequence (P10275 whole entry, looked up): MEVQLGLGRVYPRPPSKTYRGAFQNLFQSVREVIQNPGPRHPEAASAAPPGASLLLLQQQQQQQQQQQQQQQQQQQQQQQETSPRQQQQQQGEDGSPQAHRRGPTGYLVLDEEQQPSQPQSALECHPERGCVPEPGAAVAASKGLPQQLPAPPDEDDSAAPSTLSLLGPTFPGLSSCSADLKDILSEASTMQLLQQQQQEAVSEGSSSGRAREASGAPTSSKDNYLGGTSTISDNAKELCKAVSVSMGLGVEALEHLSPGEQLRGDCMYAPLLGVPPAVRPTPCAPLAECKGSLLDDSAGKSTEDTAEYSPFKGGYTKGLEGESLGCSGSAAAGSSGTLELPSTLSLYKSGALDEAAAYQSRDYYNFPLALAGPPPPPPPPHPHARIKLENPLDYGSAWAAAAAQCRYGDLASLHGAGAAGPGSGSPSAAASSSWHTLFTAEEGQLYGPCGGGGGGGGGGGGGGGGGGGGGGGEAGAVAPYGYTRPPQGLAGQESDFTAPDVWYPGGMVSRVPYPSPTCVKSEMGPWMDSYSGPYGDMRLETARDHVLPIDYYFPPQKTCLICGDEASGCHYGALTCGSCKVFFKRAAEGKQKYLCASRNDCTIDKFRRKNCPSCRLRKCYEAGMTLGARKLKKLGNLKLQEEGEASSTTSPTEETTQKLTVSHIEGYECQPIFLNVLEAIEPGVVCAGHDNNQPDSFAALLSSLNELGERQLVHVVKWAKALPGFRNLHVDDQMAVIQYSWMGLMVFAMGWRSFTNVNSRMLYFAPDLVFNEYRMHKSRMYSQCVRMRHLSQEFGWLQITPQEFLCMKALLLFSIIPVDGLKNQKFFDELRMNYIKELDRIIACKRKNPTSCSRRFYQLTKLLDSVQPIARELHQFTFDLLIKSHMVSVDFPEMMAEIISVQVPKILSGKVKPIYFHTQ
# Test: OT_AR_ARSRC1_0480: Odyssey Thera (OT) 8-hour HEK293T Protein-Complementation Assay for Androgen Receptor/SRC-1 Co-activator (AID 2283354);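 also: hits raise the complementation signal above DMSO so AC50 marks enhancers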
# Procedure, shortened: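 HEK293T cells stably expressing AR and SRC-1 fused to Venus YFP fragments, imaged 8 h after dosing. Complementation fluorescence scored as nuclear/cytoplasmic ratio at 488 nm in at least 400 cells per image; gain fitted versus DMSO.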
Structure (SMILES),outcome,AC50
CCOc1ccc2c(c1)C(C)=CC(C)(C)N2,inactive,
COc1cc(-c2nc(NC(=O)c3cc4cc(C)cc(C)c4n3CC(=O)O)sc2CCC2CCCCC2)c(OC)cc1Cl,,49.1 µM (active)
COc1cc(C=O)ccc1O,inactive,
Cc1cccc(Nc2cc(Cl)nc(SCC(=O)O)n2)c1C,inactive,
COc1ccc2c(c1)c(CC(=O)O)c(C)n2C(=O)c1ccc(Cl)cc1,inactive,
O=C(O)Cc1ccccc1Nc1c(Cl)cccc1Cl,inactive,
COc1ccc(S(=O)(=O)N2C(=O)[C@@](c3ccccc3OC)(N3C[C@H](O)C[C@H]3C(=O)N(C)C)c3cc(Cl)ccc32)c(OC)c1,,27.2 µM (active)
CN[C@H]1CC[C@@H](c2ccc(Cl)c(Cl)c2)c2ccc(S(N)(=O)=O)cc21,,19.9 µM (active)
Cc1nc(-c2ccc3c(c2)CCN(CCC2CCC(NC(=O)/C=C/c4ccc(F)cc4)CC2)CC3)no1 (configuration not stated),inactive,
